# PLK1 PBD block = PLK1 (human) polo-box domain binding inhibition | Potency, µM, inactives show max response, negative = inhibition, actives largely listed as inhibitors | Plk1 PBD binding of FITC phosphopeptide, fluorescence polarization | P53350 | 360,000 tested, 2.8% active; further: series mostly up to about 57 µM; nearly all actives have a fitted effect of over 65% in size
# Gal4-VP16 FLuc = Gal4-VP16 reporter inhibition counter-screen. Drosophila S2 Gal4-VP16 UAS-luciferase, luminescence, 20 h. Potency, µM (titrated, usually from 53.6 µM), for inactives: top-dose activity, negative = inhibition, most hits filed as inhibitors. 310,000 tested, 3.5% active. AID 2546;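 further: Gal4-VP16 expression switched on by copper sulfate through the metallothionein promoter; nearly all actives have a fitted effect of over 50% in size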
# Sfp inh = Sfp phosphopantetheinyl transferase inhibition. Biochemical Sfp PPTase activity, qHTS. Potency, µM, without a hit: largest response in the series, negative = inhibition, most hits filed as inhibitors. 310,000 tested, 3.5% active;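 further: the enzyme is Sfp with the accession as filed and its product quenches rhodamine fluorescence; 0% = enzyme reaction without inhibitor and -100% = no enzyme wells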
#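 Buffer: 50 mM Hepes-Na pH 7.6, 10 mM MgCl2, 0.01% Nonidet P-40, 0.01% BSA. Enzyme 15 nM, pre-exposed to compound 15 min; substrates then added and fluorescence change tracked over 30 min.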
# ALDH1A1 inh = inhibitors of human aldehyde dehydrogenase 1A1; Potency, µM (series often up to 75.3 µM), without a hit: top-dose activity, negative = inhibition, most hits filed as inhibitors; 220,000 tested, 7.3% active; Purified ALDH1A1, NADH fluorescence, propionaldehyde substrate; P00352; active means well fitted inhibition curve with a large enough effect, not every such curve was filed as active; inconclusive means small, poorly fitted or top-dose-only effect, or another doubt; inactive means no such curve, though single readings can be large or run the other way;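 further: plate controls were no enzyme wells and a reference inhibitor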
# RORg inh = inhibitors of mouse ROR gamma transcriptional activity; P51450; Drosophila S2 Gal4-RORgamma UAS-luciferase reporter, 20 h; Potency, µM (highest dose often 53.6 µM), inactives show at the top dose activity change, negative = inhibition, usual class: inhibitors; 310,000 tested, 5.4% active; AID 2551; further: nearly all actives have a fitted effect of over 60% in size
#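 In this cell-based reporter format, copper sulfate (700 uM final) drives Gal4–ROR gamma fusion expression from a metallothionein promoter in Drosophila Schneider cells; compounds preincubated 1 hr, reporter read after 20 hr at ambient temperature.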
# TbPYK inh = confirmation of Trypanosoma brucei pyruvate kinase inhibitors; Potency, µM (top dose mostly 76.9 µM), for inactives: top-dose activity change, negative = inhibition, usual class: inhibitors; recombinant TbPYK, Kinase-Glo ATP luminescence; 890 tested, 67% active; shares compounds with PLK1 PBD block; further: nearly all actives have a fitted effect of over 70% in size
# TbPYK ADP-Glo = orthogonal confirmation of Trypanosoma brucei pyruvate kinase inhibitors | AID 720584 | Potency, µM (highest dose often 76.9 µM), inactives show at the highest dose activity change, negative = inhibition, hits mostly inhibitors | shares compounds with PLK1 PBD block | recombinant TbPYK, ADP-Glo luminescence, 60 min | 890 tested, 62% active; further: nearly all actives have a fitted effect of over 75% in size
# Starred values were filed as active, the others as inactive; i = inactive; ? = inconclusive; · = no result shown. Only some compounds are listed: those with a hit (about 12% of all), similar ones and a draw of the others. Unless noted, the call rests on the fitted dose curve; in most records, active means well fitted curve in the direction sought with a large enough effect; inconclusive means small, poorly fitted or top-dose-only effect, or another doubt; inactive means no such curve, though single readings can be large; an effect the other way counts as inactive or inconclusive. Unless noted, on the % scale 0 is the no-effect control and ±100 the full control effect; potency means the concentration at half of the fitted maximal effect.
SMILES,PLK1 PBD block,Gal4-VP16 FLuc,Sfp inh,ALDH1A1 inh,RORg inh,TbPYK inh,TbPYK ADP-Glo
Oc1ccc(Cl)c(CN2CCN(c3ncc(Cc4ccccc4)cn3)CC2)c1,-1.4%,·,·,·,·,·,·
CCN1/C(=C2\C(=O)N(C)C(=S)N2C)C=Cc2ccccc21,0.2%,-6.7%,-5.5%,-1.5%,-43.6%,?,?
CC(C)c1cc2c(c(O)c1O)[C@@]13CCCC(C)(C)C1CC2OC3=O (stereo not given in full),6.7µM*,?,3.98µM*,·,14.1µM*,1.78µM*,3.55µM*
O=C1c2sc3nc4ccccc4n3c2C(=O)N1c1ccccc1Cl,11.9µM*,-4.6%,39.8µM*,15.8µM*,2.1%,6.31µM*,15.8µM*
O=C(C1CCCCC1)N(CCN1CCN(c2ccccc2CO)CC1)c1ccccn1,·,·,22.0%,-2.9%,·,·,·
Oc1ccc2c(c1)OCC1(O)Cc3cc(O)c(O)cc3C21 (stereo not given),?,5.62µM*,i,28.2µM*,0.708µM*,2.24µM*,3.16µM*
CCOC(=O)Cn1c2c(c(=N)c3c1CCC3)CCCC2,1.8%,-4.9%,-5.4%,16.4%,-0.5%,·,·
CC1CCC/C(=C\c2ccc(O)cc2)C1=O (stereo not given),0.1%,·,·,·,·,·,·
Cc1ccc(S(=O)(=O)N(C)CC(=O)Nc2nc3ccccc3s2)cc1,-9.3%,-81.2%,10.1%,?,?,·,·
CCOc1ccc(S(=O)(=O)NCCC(=O)OCC(=O)NC(=O)c2cccn2C)cc1,5.1%,·,·,·,·,·,·
